Experiment [1] can be described thus: qHTS RealTime-Glo MT Cell Viability Assay in HEK293 cells - 16 hour (AID 1224872). Note: nearly all actives have a fitted effect of over 50% in size. Note: potency is the fitted concentration of half-maximal effect. A digest of the protocol: (§1)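 HEK293 cells were seeded at 600 cells/well together with NanoLuc luciferase and cell-permeant prosubstrate, preincubated 5 h at 37 C/5% CO2, then given compound in DMSO by pintool. Luminescence from viable-cell prosubstrate reduction was read repeatedly over 40 h.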
(In qHTS, concentration-response curves come from the screen itself.)

Experiment [2] in a line: qHTS RealTime-Glo MT Cell Viability Assay in HepG2 cells - 8 hour (AID 1224873). Note: nearly all actives have a fitted effect of over 55% in size. Note: potency is the fitted concentration of half-maximal effect. Put shortly: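 HepG2 cells (600/well) mixed with RealTime-Glo MT reagent, settled 5 h at 37 C/5% CO2 before compound addition. Nonlytic NanoLuc luminescence from viable-cell prosubstrate reduction read repeatedly during 40 h treatment at 37 C.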
A short description of experiment [3]: qHTS RealTime-Glo MT Cell Viability Assay in HEK293 cells - 40 hour (AID 1224874). Note: nearly all actives have a fitted effect of over 50% in size. Note: potency is the fitted concentration of half-maximal effect. Conditions: RealTime-Glo luminescence; max response: hits give low values. A digest of the protocol: (§2)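 Cells were seeded together with NanoLuc luciferase and a prosubstrate that viable cells reduce to a luciferase substrate. After a 5 h incubation at 37 C/5% CO2, compounds were added and luminescence was measured repeatedly during 40 h of treatment.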

Experiment [4] is described as follows: A CellTox Green Cytotoxicity Assay to monitor cytotoxicity in HepG2 cells - 16 hour (AID 1224876). Note: nearly all actives have a fitted effect of over 45% in size. Note: potency is the fitted concentration of half-maximal effect. Put shortly:
(§3)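 Read-out is fluorescence of a cyanine dye excluded from live cells that stains DNA of dead HepG2 cells, with signal proportional to cytotoxicity. Plates were read at 0, 8, 16, 24, 32 and 40 h after compound addition.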

Experiment [5] is described as follows: qHTS RealTime-Glo MT Cell Viability Assay in HepG2 cells - 32 hour (AID 1224877). Note: nearly all actives have a fitted effect of over 55% in size. Note: potency is the fitted concentration of half-maximal effect. A digest of the protocol:
(§4)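 HepG2 cells were seeded at 600 cells/well together with NanoLuc luciferase and a cell-permeant prosubstrate, preincubated 5 h at 37 C/5% CO2, then pin-dosed with compounds in DMSO. Nonlytic luminescence from viable cells was read at each time point.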

Experiment [6] is described as follows: qHTS RealTime-Glo MT Cell Viability Assay in HEK293 cells - 0 hour (AID 1224880). Note: top concentration of the series differs between compounds; nearly all actives have a fitted effect of over 45% in size. A digest of the protocol:
as §2

Experiment [7] in a line: A CellTox Green Cytotoxicity Assay to monitor cytotoxicity in HEK293 cells - 32 hour (AID 1224881). Note: nearly all actives have a fitted effect of over 40% in size. Note: potency is the fitted concentration of half-maximal effect. A digest of the protocol: (§5)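 Nonlytic real-time cytotoxicity: HEK293 + CellTox Green reagent plated, 5 h preincubation, pintool compound addition (23 nL in DMSO), 37 C for 40 h, fluorescence measured at successive time points.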
Experiment [8] can be described thus: A CellTox Green Cytotoxicity Assay to monitor cytotoxicity in HepG2 cells - 0 hour (AID 1224882). Note: nearly all actives have a fitted effect of over 35% in size. Note: potency is the fitted concentration of half-maximal effect. A digest of the protocol: as §3
The nature of experiment [9]: A CellTox Green Cytotoxicity Assay to monitor cytotoxicity in HEK293 cells - 8 hour (AID 1224884). Note: nearly all actives have a fitted effect of over 35% in size. Note: potency is the fitted concentration of half-maximal effect. Put shortly:
as §5

Experiment [10] is described as follows: qHTS RealTime-Glo MT Cell Viability Assay in HepG2 cells - 16 hour (AID 1224885). Note: nearly all actives have a fitted effect of over 50% in size. Note: potency is the fitted concentration of half-maximal effect. A digest of the protocol: as §4
A short description of experiment [11]: qHTS RealTime-Glo MT Cell Viability Assay in HEK293 cells - 24 hour (AID 1224886). Note: nearly all actives have a fitted effect of over 50% in size. Note: potency is the fitted concentration of half-maximal effect. Put shortly:
as §1

The nature of experiment [12]: A CellTox Green Cytotoxicity Assay to monitor cytotoxicity in HEK293 cells - 16 hour (AID 1224888). Note: nearly all actives have a fitted effect of over 35% in size. Note: potency is the fitted concentration of half-maximal effect. Put shortly:
as §5

Experiment [13] can be described thus: qHTS RealTime-Glo MT Cell Viability Assay in HepG2 cells - 0 hour (AID 1224889). Note: nearly all actives have a fitted effect of over 50% in size. Put shortly:
as §4

Experiment [14] in a line: A CellTox Green Cytotoxicity Assay to monitor cytotoxicity in HepG2 cells - 8 hour (AID 1224890). Note: nearly all actives have a fitted effect of over 45% in size. Note: potency is the fitted concentration of half-maximal effect. A digest of the protocol: as §3
A short description of experiment [15]: A CellTox Green Cytotoxicity Assay to monitor cytotoxicity in HepG2 cells - 24 hour (AID 1224878). Note: nearly all actives have a fitted effect of over 45% in size. Note: potency is the fitted concentration of half-maximal effect. A digest of the protocol: as §3
Experiment [16] is described as follows: A CellTox Green Cytotoxicity Assay to monitor cytotoxicity in HepG2 cells - 40 hour (AID 1224879). Note: nearly all actives have a fitted effect of over 40% in size. Note: potency is the fitted concentration of half-maximal effect. A digest of the protocol:
as §3

Experiment [17] is described as follows: A CellTox Green Cytotoxicity Assay to monitor cytotoxicity in HepG2 cells - 32 hour (AID 1224883). Note: nearly all actives have a fitted effect of over 50% in size. Note: potency is the fitted concentration of half-maximal effect. Put shortly:
as §3

A short description of experiment [18]: qHTS RealTime-Glo MT Cell Viability Assay in HEK293 cells - 8 hour (AID 1224887). Note: nearly all actives have a fitted effect of over 50% in size. Note: potency is the fitted concentration of half-maximal effect. A digest of the protocol:
as §2

A short description of experiment [19]: qHTS assay to identify small molecule antagonists of the estrogen receptor alpha (ER-alpha) signaling pathway using the BG1 cell line in the presence of 0.1 nM 17-beta-estradiol - cell viability counter screen (AID 1259241). Note: nearly all actives have a fitted effect of over 40% in size. Put shortly: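 Measures cytotoxicity alongside the ER-alpha antagonist readout: VM7Luc4E2 cells, charcoal-stripped serum, 0.1 nM 17beta-estradiol final, 22 hr compound incubation at 37C, CellTiter-Fluor fluorescence.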

Experiment [20] is described as follows: A CellTox Green Cytotoxicity Assay to monitor cytotoxicity in HEK293 cells - 24 hour (AID 1224875). Note: nearly all actives have a fitted effect of over 45% in size. Note: potency is the fitted concentration of half-maximal effect. Put shortly: as §5

Unmarked numbers belong to inactive results. Records with an inconclusive call do not appear. The source made the active and inactive calls. Calls come from the whole dose curve; as a rule, active = well fitted curve in the direction sought with a large enough effect in the repeat runs; inconclusive = weak or mixed curves; inactive = no such curve, though single readings can be large; an effect the other way counts as inactive or inconclusive.
% is set by controls: 0 for no effect and ±100 for the full control effect.

For the molecule `c1ccc(Nc2cccc3ccccc23)cc1`, the Potency result in experiment [1], in [2], in [4], in experiment [5], in experiment [6] and in experiment [7] was “inactive” throughout. Further, the Potency entry in experiment [8], in experiment [9], in experiment [10], in experiment [11], in [12] and in experiment [13] was “inactive” in each case. Also, the Potency result in experiment [14] is “inactive”. In addition, in experiment [3], the max response is -7.99%.
In the case of `Brc1ccccn1`, the Potency entry in experiment [1], in experiment [2], in experiment [5], in experiment [15], in experiment [16] and in experiment [6] was “inactive” each time. In addition, the Potency result in experiment [7], in experiment [8], in experiment [17], in [9], in [10] and in experiment [11] was “inactive” in each case. Further, the Potency result in experiment [18], in [13] and in experiment [14] was “inactive” in each case. In addition, the max response in experiment [3] was -0.513%.
For `C=C[C@](C)(O)CC[C@@H]1[C@@]2(C)CCCC(C)(C)[C@@H]2CC[C@@]1(C)O`, the Potency in experiment [1] is 19.5 µM (active); in experiment [2], 49 µM (active); in experiment [3], 21.9 µM (active); in [5], 54.9 µM (active); in experiment [15], 49 µM (active); in [16], 49 µM (active). Besides, the Potency in [7] was 43.6 µM (active); in experiment [17] it was 49 µM (active); in experiment [10], 49 µM (active); in experiment [14], 54.9 µM (active). Further, the Potency entry in [6], in experiment [8] and in experiment [13] was “inactive” throughout.
For `COc1ccccc1C=O`, the Potency result in [1], in experiment [2], in [4], in experiment [5], in experiment [15] and in experiment [16] was “inactive” each time. The Potency result in experiment [6], in experiment [7], in experiment [17], in experiment [9], in [10] and in experiment [18] was “inactive” throughout. Moreover, the Potency result in experiment [13] and in experiment [19] was “inactive” in each case. Also, in [3], the max response is 3.17%.
Turning to `COC(=O)[C@]1(C)CCC[C@@]2(C)[C@H]1CC=C1C=C(C(C)C)CC[C@@H]12`, the Potency result in [1], in experiment [2], in experiment [5], in experiment [6], in [10] and in experiment [11] was “inactive” in each case. The Potency result in experiment [18], in experiment [13] and in experiment [19] was “inactive” throughout. Also, the Potency in experiment [20] was 38.9 µM (active); in experiment [4], 24.5 µM (active); in experiment [15], 24.5 µM (active); in [16] it was 24.5 µM (active); in [7], 38.9 µM (active); in experiment [8] it was 24.5 µM (active). Further, the Potency in experiment [17] is 24.5 µM (active); in [9] it was 38.9 µM (active); in experiment [12], 38.9 µM (active); in experiment [14], 38.9 µM (active).
As for `O=C[C@H](O)[C@H](O)[C@H](O)CO`, the Potency result in experiment [1], in experiment [2], in [4], in [5], in [15] and in [16] was “inactive” each time. Besides, the Potency result in [6], in experiment [7], in experiment [17], in experiment [9], in experiment [10] and in experiment [18] was “inactive” throughout. Also, the Potency entry in experiment [12], in [13], in [14] and in [19] was “inactive” throughout. The max response in experiment [3] is 0.822%.
As to `CCC1(c2cnc[nH]2)Cc2ccccc2C1`, the Potency entry in [1], in [2], in [20], in experiment [4], in experiment [5] and in experiment [15] was “inactive” throughout. The Potency entry in experiment [16], in experiment [6], in experiment [7], in experiment [8], in [17] and in experiment [9] was “inactive” throughout. Besides, the Potency result in [10], in [11], in [18], in experiment [12], in experiment [13] and in experiment [14] was “inactive” each time.
As for `Oc1ccc(-c2ccccc2)c(Cl)c1`, the Potency is 24.5 µM (active) in experiment [1]; 21.9 µM (active) in [3]; 49 µM (active) in experiment [4]; 49 µM (active) in experiment [15]; 49 µM (active) in experiment [16]; 49 µM (active) in [17]. Also, the Potency in [11] is 24.5 µM (active). The Potency result in [2], in experiment [5], in experiment [6], in [8], in experiment [9] and in [10] was “inactive” each time. Moreover, the Potency result in [13] and in [19] was “inactive” throughout.
For `C=CCCCCCCC=C`, the Potency result in [1], in experiment [2], in experiment [20], in experiment [4], in experiment [5] and in experiment [15] was “inactive” each time. Moreover, the Potency result in experiment [16], in [6], in experiment [7], in experiment [8], in experiment [17] and in [9] was “inactive” throughout. In addition, the Potency result in experiment [10], in [11], in experiment [18], in [12], in [13] and in experiment [14] was “inactive” each time. In experiment [19], the Potency result is “inactive”.
With `O=C(O)Cc1ccc(OCCNC[C@H](O)c2ccccc2)cc1`, the Potency entry in experiment [1], in experiment [2], in experiment [20], in [4], in experiment [5] and in [15] was “inactive” throughout. Moreover, the Potency entry in [16], in experiment [6], in [7], in [8], in experiment [17] and in experiment [9] was “inactive” each time. Further, the Potency entry in experiment [10], in [11], in [18], in [12], in experiment [13] and in [14] was “inactive” each time. Besides, the Potency entry in experiment [19] was “inactive”.
In the case of `O=C(Oc1ccccc1)c1cccc(C(=O)Oc2ccccc2)c1`, the Potency result in experiment [1], in [2], in [5], in [6], in experiment [10] and in [13] was “inactive” each time. Also, the Potency entry in experiment [14] and in experiment [19] was “inactive” each time. The max response in [3] is 5.48%.
For `CCCN(CCc1cccs1)[C@H]1CCc2c(O)cccc2C1`, the Potency in [1] is 15.1 µM (active); in [3], 21.3 µM (active); in experiment [16], 23.9 µM (active); in experiment [17], 23.9 µM (active); in [11], 7.56 µM (active); in experiment [18], 15.1 µM (active). Further, the Potency result in [2], in [5], in [6], in experiment [8], in experiment [9] and in [10] was “inactive” in each case. In addition, the Potency result in experiment [13] and in experiment [19] was “inactive” each time.
As for `O=C(O)c1cccc(Cl)n1`, the Potency entry in experiment [1], in experiment [2], in [4], in [5], in experiment [15] and in [6] was “inactive” in each case. Moreover, the Potency result in [8], in [17], in [10], in experiment [11], in experiment [18] and in experiment [13] was “inactive” each time. In addition, the Potency result in experiment [14] and in [19] was “inactive” in each case. Also, the max response in experiment [3] was 7.12%.
In the case of `OCCCCl`, the Potency entry in [1], in [2], in experiment [20], in [4], in experiment [5] and in experiment [15] was “inactive” each time. Besides, the Potency entry in experiment [16], in experiment [6], in experiment [7], in experiment [8], in experiment [17] and in [9] was “inactive” each time. In addition, the Potency result in experiment [10], in experiment [11], in experiment [18], in experiment [12], in experiment [13] and in experiment [14] was “inactive” throughout.

These data come from PubChem BioAssay (Tox21).
